About 30 (0.1%) of roughly 23,000 compounds showed an effect of 50% or more. The entries come from a sample that favours strong results as a whole. Results with a measured potency or affinity are listed apart.

The test system of this experiment is Pseudomonas aeruginosa. The note with it: Concentration 20 uM; ASSAY_TEST Inhibition of Bacterial Growth; detection method Absorption (OD600); MEDIA CAMHB; plate type 384well; NBS; CORNING #3640; time 18 hr.
In general, Inhibition refers to the percentage by which the read-out fell short of the control. Low values mean little suppression, high ones strong suppression. Turning to `CCOC(=O)[C@H](CCc1ccccc1)N[C@@H](C)C(=O)N1Cc2ccccc2C[C@H]1C(=O)O.Cl` [QUINAPRIL HYDROCHLORIDE], the Inhibition was found to be 14.62%.

With `O=c1c(O[C@@H]2O[C@H](CO)[C@@H](O)[C@H](O)[C@H]2O)c(-c2ccc(O)c(O)c2)oc2cc(O)cc(O)c12` [ISOQUERCETIN], the Inhibition is recorded as 60.53%.

`CCOC(=O)[C@@H](CCc1ccccc1)N[C@@H](C)C(=O)N1CCC[C@H]1C(=O)O.O=C(O)/C=C\C(=O)O`: the Inhibition was 1.23%.

As for `O=c1c(O[C@@H]2O[C@H](CO)[C@H](O)[C@H](O)[C@H]2O)c(-c2ccc(O)c(O)c2)oc2cc(O)cc(O)c12` [HYPEROSIDE], the Inhibition turned out to be 12.67%.

Take `CCOC(=O)OC(C)OC1=C(C(=O)Nc2ccccn2)N(C)S(=O)(=O)c2ccccc21` (stereo unspecified) [AMPIROXICAM]: the Inhibition came out at 53.02%.

`CN1C(C(=O)Nc2ccccn2)=C(O)c2ccccc2S1(=O)=O.O` registered an Inhibition of 7.03%.

For `CCOC(=O)[C@H](CCc1ccccc1)N[C@@H](C)C(=O)N1[C@H](C(=O)O)C[C@@H]2CCC[C@@H]21`, the Inhibition is 53.62%.

The compound `N[C@@H]1CONC1=O` [CYCLOSERINE] showed an Inhibition of 60.23%.

The compound `Cc1cnc(NC(=O)C2=C(O)c3ccccc3S(=O)(=O)N2C)s1` [MELOXICAM] gave an Inhibition of 4.04%.

Take `C[C@@H]1O[C@@H](OC[C@H]2O[C@@H](Oc3c(-c4ccc(O)c(O)c4)oc4cc(O)cc(O)c4c3=O)[C@H](O)[C@@H](O)[C@@H]2O)[C@H](O)[C@H](O)[C@H]1O` [RUTIN]: the Inhibition was 17.85%.

`Cl.Nc1c2c(nc3ccccc13)CCCC2` [TACRINE HYDROCHLORIDE]: the Inhibition is recorded as 19.73%.

These data come from ChEMBL document CHEMBL4513141, “CO-ADD screening of NIH (USA) - Clinical Collection” (2021).
